# Laboratory results reported in ChEMBL document CHEMBL1961873, “Compounds: GSK PKIS; Assays: Nanosyn kinase panel” (2012).
# Target: T1, Aurora kinase A (Homo sapiens) (UniProt O14965)
# T1 sequence (whole entry): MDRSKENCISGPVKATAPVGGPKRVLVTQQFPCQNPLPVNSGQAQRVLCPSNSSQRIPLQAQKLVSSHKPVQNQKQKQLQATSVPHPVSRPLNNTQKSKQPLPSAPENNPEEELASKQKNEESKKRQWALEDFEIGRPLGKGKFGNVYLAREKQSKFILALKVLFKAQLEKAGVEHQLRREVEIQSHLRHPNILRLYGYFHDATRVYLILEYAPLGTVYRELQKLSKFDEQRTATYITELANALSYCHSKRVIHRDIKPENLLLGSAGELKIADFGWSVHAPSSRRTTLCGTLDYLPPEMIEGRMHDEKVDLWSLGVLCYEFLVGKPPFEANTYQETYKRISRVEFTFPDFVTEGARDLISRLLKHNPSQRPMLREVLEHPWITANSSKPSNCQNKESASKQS
# Conditions: at 0.1 µM
# 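Note: each reported value is a mean percent inhibition of Aurora-A.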
row,Structure (SMILES),inhibition [%]
1,O=C1Nc2ccc(I)cc2C1=Cc1cc(Br)c(O)c(Br)c1,3.6
2,CCS(=O)(=O)c1ccc(OC)c(Nc2ncc(-c3cccc(-c4ccccc4F)c3)o2)c1,0.79
3,COc1ccc(-c2ccc3c(NC(=O)C4CC4)n[nH]c3n2)cc1,1.67
4,CCc1ccc(Oc2nccc(-c3c(-c4ccc(F)cc4)ncn3C3CCNCC3)n2)cc1,3.7
5,NCc1ccc(-n2c(-c3nonc3N)nc3cnccc32)cc1,3.62
6,CN1CCN(CCCNc2nc3ccc(Oc4ccc(NC(=O)Nc5cc(C(F)(F)F)ccc5F)cc4)cc3[nH]2)CC1,-1.66
7,NS(=O)(=O)c1ccc(Nc2cc(-c3ccc(O)c(F)c3)n[nH]2)cc1,-2.14
8,NS(=O)(=O)c1ccc(N/N=C2\C(=O)Nc3ccc(-c4cnco4)cc32)cc1,1.82
9,CCc1cccc(CC)c1/C=C/c1cncc(C(=O)NC)c1,2.26
10,FC(F)(F)c1cccc(Nc2nccc(-c3cnn4nc(-c5ccccc5)ccc34)n2)c1,0.08
11,COc1ccc2cc(-c3c(-c4ccncc4)nc(-c4ccc([S+](C)[O-])cc4C)n3C)ccc2c1 (stereo unspecified),-0.61
12,CCS(=O)(=O)c1ccc(OC)c(Nc2ncc(-c3ccccc3Cl)o2)c1,1.49
13,C[C@@H](Oc1cc(-n2cnc3ccc(OCC4CCN(C)CC4)cc32)sc1C(N)=O)c1ccccc1Cl,3.84
14,C[C@@H](Oc1cc(-n2cnc3ccc(OC4CCN(C)CC4)cc32)sc1C(N)=O)c1ccccc1Cl,-0.97
15,CCN(CC)Cc1ccc(Nc2nccc(-c3cnn4ncccc34)n2)cc1,4.39
16,Fc1ccc(-c2ncn(CCCN3CCOCC3)c2-c2ccncc2)cc1,-0.48
